# Screening results: PubChem BioAssay, National Center for Advancing Translational Sciences (NCATS)
# Shown are actives, neighbours in structure and some others; about 17% of the full set was active somewhere.
# ATXN2 expr inh: Primary qHTS for Inhibitors of ATXN expression | HEK-293 ATXN2-luciferase reporter, luminescence, 24 h | Potency, µM (titrated, usually from 57 µM), for the others: at the highest dose activity change, negative = inhibition, actives largely listed as inhibitors | actives 0.72% (n = 360,000); note: % is set by controls: 0 for no effect and ±100 for the full control effect; nearly all actives have a fitted effect of over 55% in size
#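 qHTS (up to 57 uM final) was run with 24 h compound exposure of reporter cells at 37 °C. Each well was multiplexed: SteadyGlo luminescence measured ATXN2-luciferase expression after a fluorogenic Gly-Phe-AFC viability readout (25 uM final).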
# TGFb inhibitor: qHTS for Inhibitors of TGF-b | AID 588855, 2011 | actives 1.2% (n = 410,000) | HepG2 CAGA-GFP TGF-b/SMAD3 reporter, GFP fluorescence, 18 h; TGF-beta stimulated, 500 pg/mL final | Potency, µM (top dose mostly 46.1 µM), inactives show at the top dose activity, negative = inhibition, hits mostly inhibitors; note: % is set by controls: 0 for no effect and ±100 for the full control effect; nearly all actives have a fitted effect of over 65% in size
#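 First, reporter cells (HEPG2 CAGA-GFP) rested 2 h at 37 degrees C. Next, compounds were pinned in and TGF-beta added to 500 pg/mL final. After 18 h, GFP was imaged per cell and summed per well.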
# ATXN viability: Viability Counterscreen for Primary qHTS for Inhibitors of ATXN expression. S2 cells (HEK-293 line with an ATXN2-luciferase reporter) viability, CellTiter-Fluor protease fluorescence, 24 h. actives 0.49% (n = 400,000). Potency, µM (titrated, usually from 56.7 µM), hits mostly cytotoxic; note: nearly all actives have a fitted effect of over 40% in size
# DT40 TDP1 no CPT: qHTS for Inhibitors of human tyrosyl-DNA phosphodiesterase 1 (TDP1): qHTS in cells in absence of CPT; actives 15% (n = 420,000); DT40 Tdp1-/- hTDP1 cells, no CPT, ATP luminescence, 48 h; Potency, µM (doses to about 46.2 µM), without a hit: at the top dose activity change, negative = growth inhibition, most hits filed as inhibitors; AID 686978, 2013; note: % is set by controls: 0 for no effect and ±100 for the full control effect; nearly all actives have a fitted effect of over 55% in size
#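 Chicken DT40 Tdp1-/- cells stably complemented with human TDP1 were seeded at 400 cells/well with DMSO in place of 20 nM camptothecin. After compound pinning, cells grew at least 48 hr at 37 °C; viability read by CellTiter-Glo luminescence.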
# TDP1 cell CPT: qHTS for Inhibitors of human tyrosyl-DNA phosphodiesterase 1 (TDP1): qHTS in cells in presence of CPT; chicken DT40 Tdp1-/-;hTDP1 cells + 20 nM CPT, ATP luminescence, 48 h; Potency, µM (top dose mostly 46.2 µM), for inactives: at the highest dose activity change, negative = growth inhibition, actives largely listed as inhibitors; actives 12% (n = 420,000); AID 686979, 2013; note: % is set by controls: 0 for no effect and ±100 for the full control effect; nearly all actives have a fitted effect of over 55% in size
#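 Cell growth measured by CellTiter-Glo luminescence after a minimum 48 h, 37 C compound exposure with 20 nM CPT in Tdp1-knockout DT40 cells stably expressing hTDP1, seeded 400/well; qHTS titration format.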
# HepG2 viability: qHTS for Inhibitors of TGF-b: Cytotox Counterscreen; HepG2 CAGA-GFP viability, ATP luminescence, 18 h; Potency, µM (highest dose often 46.1 µM), inactives show top-dose activity change, negative = cytotoxicity, actives largely listed as cytotoxic; actives 0.76% (n = 410,000); AID 588856, 2011
#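 HepG2 CAGA-GFP cells (1000/well, DMEM with 1% FBS) received compound, then TGF-beta at 500 pg/mL final, and were incubated 18 hours at 37 degrees C. Viability was read by CellTiter-Glo luminescence. Media-only wells were set as complete cell-killing and DMSO as no toxicity.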
# Numbers without * were called inactive; i = inactive; ? = inconclusive; . = not tested or not shown; [ ] = remark or other dose. Calls come from the whole dose curve; as a rule, active = well fitted curve in the direction sought with a large enough effect; inconclusive = small, poorly fitted or top-dose-only effect, or another doubt; inactive = no such curve, though single readings can be large; an effect the other way counts as inactive or inconclusive. Potency is the fitted concentration of half-maximal effect.
SMILES,ATXN2 expr inh,TGFb inhibitor,ATXN viability,DT40 TDP1 no CPT,TDP1 cell CPT,HepG2 viability
CCOc1ccc(NC(=O)CN(C)S(=O)(=O)c2ccc3[nH]c4c(c3c2)CCCC4)cc1,?,?,?,?,?,-17.8%
CCCNC(=O)CSc1c2c(nc3ccc(Cl)cc13)CCCC2,.,?,.,?,?,-39.6%
CCCCC#Cc1ccccc1CC(=O)Nc1ccccc1,3.9%,?,i,-72.8%,?,-11.2%
Cc1ccc(-n2nc(CO)c(C(=O)NCc3cccs3)n2)cc1C,.,?,.,-15.3%,-24.6%,-6.5%
O=S(=O)(c1cccc(-c2nc3n(n2)Cc2ccccc2-3)c1)N1CCCC1,9.4%,-0.4%,i,?,20.6µM*,-9.7%
CCC(=O)Nc1nc2ccc3nc(C)sc3c2s1,30.6%,-4.4%,i,20.6µM*,?,2.6%
O=C(NCCOc1ccccc1Cl)c1cccc2c1C(=O)c1ccc(Cl)cc1S2(=O)=O,?,27.1%,.,16.4µM*,23.1µM*,30.5%
CCCCCCCC#Cc1ccccc1/C=N/S(=O)c1ccc(C)cc1 (centres undefined),9.4%,-20.7%,i,18.4µM*,11.6µM*,-14.5%
CC(C)C(C(=O)NC1CCCC1)N1CCN(c2ncccc2C#N)CC1 (centres undefined),.,.,.,0.6%,-0.8%,.
Cc1cccc(-c2cc3nc4c(c(N5CCC6(CC5)OCCO6)n3n2)CCCC4)c1,29.1%,8.3%,i,-26.3%,-29.9%,-4.1%
CS(=O)(=O)N1CCN(c2ccc(NC(=O)C(c3ccccc3)c3ccccc3)cc2)CC1,-3.3%,-19.8%,i,?,-19.9%,-30.3%
O=C(/C=C/c1ccco1)Nc1nc(-c2ccccn2)cs1,.,?,i,7.31µM*,7.31µM*,15.2%
Cn1cc(/C=C/c2cc[n+](C)cc2)c2cc(Cl)ccc21,?,102.3%,i,0.731µM*,0.651µM*,-6.3%
CCN(CC)S(=O)(=O)c1ccc2c(c1)N(CC(=O)NCCCN1CCN(c3cc(C)ccc3C)CC1)C(=O)CO2,31.6µM*,?,15.8µM*,4.61µM*,2.59µM*,15.8µM*
C=CCn1c(CSCc2ccccc2)nnc1SCC(=O)N1CCN(c2ccccc2)CC1,-8.0%,-9.7%,i,14.6µM*,?,5.7%
CCOC(=O)N1CCc2c(sc(NCc3cccs3)c2C(=O)Nc2ccc(OC)cc2OC)C1,.,10µM*,.,?,?,-14.1%
COc1cc(=O)n2c(c1C(=O)NCc1ccco1)CCN(Cc1cccc(C(F)(F)F)c1)CC2,.,.,i,-1.0%,16.7%[9.04 µM],.
Cc1cc(C(=O)Nc2ccc(Br)cn2)sc1C,.,-0.4%,?,-12.0%,-17.2%,-40.9%
Cc1ccc(NS(=O)(=O)c2c(C)[nH]c(C)c2C(=O)N2CCCC2)cc1Cl,-7.5%,-8.9%,i,?,?,-18.9%
CCS(=O)(=O)c1c(Nc2ccc(F)c(Cl)c2)sc(C(=O)c2ccccc2)c1N,.,?,.,?,-18.7%,-13.0%
COc1cccc(/C=N/NC(=O)c2ccoc2C)c1O,?,?,?,0.731µM*,3.26µM*,-57.2%
COC(=O)N/N=C(\C)c1ccc(OC(F)F)cc1OC(F)F,-6.7%,-0.7%,?,0.4%,1.0%,1.4%
FC(F)Sc1ccc(NC2=NCCCCC2)cc1,.,-6.9%,i,-22.3%,1.9%,1.4%
Cc1nn(-c2ccccc2)c(C)c1-c1nnc(C(F)(F)F)o1,.,1.8%,i,-16.6%,-12.7%,-5.6%
OC(c1ccc(F)cc1)c1ncc(-c2cccc3ccccc23)[nH]1 (centres undefined),8.9%,-14.3%,i,?,?,-23.6%
SMILES,ATXN2 expr inh,TGFb inhibitor,ATXN viability,DT40 TDP1 no CPT,TDP1 cell CPT,HepG2 viability
CCOC(=O)Cc1csc(NC(=O)Cn2cnc3c2c(=O)n(C)c(=O)n3C)n1,-5.5%,2.7%,i,-79.6%,16.4µM*,-13.2%
O[C@H]1C[C@H](c2ccccc2)N(CC2CCCCC2)C[C@@H]1n1cc(C2CC2)nn1,?,?,?,7.31µM*,10.3µM*,-131.9%
CC1(C)CC(=O)C2=C(C1)OC(=O)C2(NC(=O)c1cccs1)C(F)(F)F (centres undefined),-12.5%,17.2%,i,-15.7%,-3.6%,0.1%
CCCn1c(=O)c2sccc2n2c(CCCC(=O)NCC3CCCO3)nnc12 (centres undefined),-2.6%,1.1%,i,15.6%,-9.0%,4.8%
CC(C)=CCc1c(O)cc2oc3c(CC=C(C)C)c(O)c(O)c(CC=C(C)C)c3c(=O)c2c1O,?,6.31µM*,?,20.6µM*,?,8.91µM*
CCc1ccc(NC(=O)CCn2nc(-c3ccccc3OC)c3c(C)cc(C)nc32)cc1,?,?,i,20.6µM*,?,-63.8%
COc1ccc(-c2cc3nc(-c4ccccc4)cc(N4CCC5(CC4)OCCO5)n3n2)cc1,-12.4%,-1.4%,i,?,25.9µM*,-40.5%
COc1ccc(Cl)cc1C(=O)OCC(=O)NCCNC(=O)COC(=O)c1cc(Cl)ccc1OC,8.3%,-9.8%,i,4.8%,2.8%,1.3%
Cc1ccc(N2CC(NC(=O)C3CCCCC3)CC2=O)cc1C (centres undefined),.,-17.5%,.,-23.6%,-9.9%,3.9%
CCOc1ccc2c(c1)C(c1ccc(C)cc1)=NNC(c1ccc(OC)cc1)=N2,5.2%,-13.5%,i,-28.1%,?,-59.4%
CC(=O)NC(c1ccc(Cl)cc1Cl)c1ccc2cccnc2c1O (centres undefined),?,?,?,4.61µM*,3.66µM*,-4.3%
CCOC(=O)Cc1csc(NC(=O)Nc2ccc(C)cc2)n1,10.9%,-7.7%,i,?,-25.9%,-7.4%
Cc1cc(NC(=O)CN(C)S(=O)(=O)c2ccc3c(c2)CCCC(=O)N3)ccc1Br,15.8µM*,-14.3%,.,.,.,-27.7%
